In PubChem BioAssay (NCATS):
Inconclusive results are not listed. Calls of active or inactive are those of the source. Unless noted, the call rests on the fitted dose curve; in most records, active means well fitted curve in the direction sought with a large enough effect; inconclusive means small, poorly fitted or top-dose-only effect, or another doubt; inactive means no such curve, though single readings can be large; an effect the other way counts as inactive or inconclusive.

Tests used:
[1] = Stat Signaling Pathway (AID 446; active means well fitted curve in either direction with a large enough effect, not every such curve was filed as active;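 further: ME-180 cervical cancer cells given 40 pM IL-6 alongside compound; SIE-controlled beta-lactamase reporter measured as 460/530 nm FRET emission ratio; on the % scale 0 is the no-effect control and ±100 the full control effect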)
In short: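 ME-180 cells carrying a SIE-driven beta-lactamase reporter are stimulated with 40 pM IL-6 for 5 h at 37C in the presence of compound. The 460/530 nm FRET substrate ratio is read after 2.5 h at RT. Data are normalised to 300 pM IL-6 and to 125 nM JAK inhibitor controls.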

[2] = biological target: Glucocorticoid receptor (Homo sapiens) (UniProt P04150); assay: GR-GFP Redistribution (AID 450;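 active means compounds whose dose series gives a full or clear partial fitted curve of increased nuclear translocation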; further: potency means the concentration at half of the fitted maximal effect); conditions: U2OS GR-GFP nuclear translocation, laser cytometry, 2 h
Glucocorticoid receptor (Homo sapiens), sequence (P04150 whole entry, looked up, the tested form may be a part): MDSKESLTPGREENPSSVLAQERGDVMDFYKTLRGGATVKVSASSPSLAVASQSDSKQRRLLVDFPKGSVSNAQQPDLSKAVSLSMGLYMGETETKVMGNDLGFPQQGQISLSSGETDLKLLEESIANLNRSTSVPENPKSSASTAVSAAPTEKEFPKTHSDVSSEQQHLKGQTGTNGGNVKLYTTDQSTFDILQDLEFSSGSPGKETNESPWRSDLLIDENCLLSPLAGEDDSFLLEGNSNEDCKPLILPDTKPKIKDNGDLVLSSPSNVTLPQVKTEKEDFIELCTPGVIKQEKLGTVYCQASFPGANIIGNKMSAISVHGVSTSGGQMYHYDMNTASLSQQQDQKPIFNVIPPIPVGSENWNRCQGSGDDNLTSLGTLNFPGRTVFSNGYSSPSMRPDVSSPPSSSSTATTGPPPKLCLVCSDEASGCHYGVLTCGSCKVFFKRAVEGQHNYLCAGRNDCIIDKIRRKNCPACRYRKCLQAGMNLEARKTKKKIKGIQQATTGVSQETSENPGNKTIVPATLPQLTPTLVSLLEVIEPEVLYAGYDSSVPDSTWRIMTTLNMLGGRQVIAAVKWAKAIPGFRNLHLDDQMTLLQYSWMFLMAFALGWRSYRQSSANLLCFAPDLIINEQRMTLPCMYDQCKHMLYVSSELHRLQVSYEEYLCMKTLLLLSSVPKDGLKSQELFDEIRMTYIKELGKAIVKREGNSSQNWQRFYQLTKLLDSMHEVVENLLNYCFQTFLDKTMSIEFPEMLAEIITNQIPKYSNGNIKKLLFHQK

[3] = biological target: Glucocorticoid receptor (Homo sapiens) (UniProt P04150); assay: GR-EFC Redistribution (AID 451; calls by dose curve; further: potency means the concentration at half of the fitted maximal effect); conditions: CHO-K1 GR-EFC translocation, beta-gal luminescence, 2 h
In short: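 CHO-K1 cells stably expressing nuclear-localized β-gal enzyme acceptor and GR fused C-terminally to the enzyme donor fragment; ligand-driven nuclear translocation restores β-gal by complementation. Compounds titrated up to 46 uM final, 2 h at 37 °C; luminescence read.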

[4] = biological target: Mitogen-activated protein kinase 10 (Mus musculus) (UniProt Q61831); assay: JNK3 AlphaScreen Assay (AID 530; active means well fitted curve in either direction with a large enough effect, not every such curve was filed as active;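 further: kinase came from lysate of stimulated human HepG2 cells; signal reports phosphorylation of biotinylated GST-cJun 1-79 at Ser73 with 10 µM ATP; on the % scale 0 is the no-effect control and ±100 the full control effect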)
In short: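 JNK3 came from HepG2 lysates pre-activated with IL-1beta and TNF-alpha and phosphorylated biotinylated GST-cJun (1-79) at 10 uM ATP, pH 7.6, room temperature. Compounds were titrated. AlphaScreen signal used anti-phospho-cJun (Ser73) antibody.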

[5] = biological target: 3',5'-cyclic-AMP phosphodiesterase 4B (Homo sapiens) (UniProt Q07343); assay: qHTS Assay for Inhibitors of PDE-IV (AID 607; active means well fitted activation curve with a large enough effect in the main read-out, with a control signal flat, not every such curve was filed as active; further: % of control where 0% means no effect)
3',5'-cyclic-AMP phosphodiesterase 4B (Homo sapiens), sequence (Q07343 whole entry, looked up): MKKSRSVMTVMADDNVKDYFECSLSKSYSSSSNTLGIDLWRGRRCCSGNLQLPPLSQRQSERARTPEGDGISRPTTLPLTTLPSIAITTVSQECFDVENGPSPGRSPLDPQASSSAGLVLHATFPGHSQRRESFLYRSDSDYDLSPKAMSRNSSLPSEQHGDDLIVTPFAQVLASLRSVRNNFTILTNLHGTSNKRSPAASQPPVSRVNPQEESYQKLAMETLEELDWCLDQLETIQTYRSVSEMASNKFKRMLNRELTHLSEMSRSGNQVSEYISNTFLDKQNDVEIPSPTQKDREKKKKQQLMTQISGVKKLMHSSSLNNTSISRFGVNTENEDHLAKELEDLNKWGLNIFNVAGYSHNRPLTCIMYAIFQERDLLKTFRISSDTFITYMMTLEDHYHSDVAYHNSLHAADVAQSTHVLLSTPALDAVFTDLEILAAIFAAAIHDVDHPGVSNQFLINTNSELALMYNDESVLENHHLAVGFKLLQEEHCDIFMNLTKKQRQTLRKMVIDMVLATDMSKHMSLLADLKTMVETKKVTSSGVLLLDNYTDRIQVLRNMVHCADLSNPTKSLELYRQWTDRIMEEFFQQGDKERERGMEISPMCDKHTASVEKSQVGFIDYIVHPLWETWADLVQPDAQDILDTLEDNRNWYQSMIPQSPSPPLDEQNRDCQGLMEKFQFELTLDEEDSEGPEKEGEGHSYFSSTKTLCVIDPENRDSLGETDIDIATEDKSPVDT
In short: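 HEK293 ACTOne cells with CNG channel (1000/well), endogenous PDE4; membrane potential dye, compounds up to 22.9 uM final. Fluorescence Ex 535/Em 590; RO 20-1724 (100 uM final) as reference.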

[6] = qHTS Assay for Lipid Storage Modulators (AID 1519; calls by dose curve; on activity change, negative = inhibition: on the % scale 0 is the no-effect control and ±100 the full control effect); conditions: Drosophila S3 cells, BODIPY lipid droplet/cell ratio, laser cytometry, cells loaded with oleic acid
In short: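 Cells seeded at 5,000 per well were treated with compounds over a concentration series and loaded with oleic acid (400 uM, as added). Lipid droplet fluorescence (488 nm excitation, 500-530 nm channel) was read by laser-scanning cytometry and normalized to 20 uM Triacsin C.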

[7] = biological target: Ubiquitin carboxyl-terminal hydrolase 1 (Homo sapiens) (UniProt O94782); assay: Inhibitors of USP1/UAF1: Pilot qHTS (AID 504865); further: nearly all actives have a fitted effect of over 35% in size; further: potency means the concentration at half of the fitted maximal effect;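 on activity change, negative = inhibition: rhodamine fluorescence freed from ubiquitin-rhodamine substrate followed over time; top concentration of the series differs between compounds; on the % scale 0 is the no-effect control and ±100 the full control effect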
Ubiquitin carboxyl-terminal hydrolase 1 (Homo sapiens), sequence (O94782 whole entry, looked up): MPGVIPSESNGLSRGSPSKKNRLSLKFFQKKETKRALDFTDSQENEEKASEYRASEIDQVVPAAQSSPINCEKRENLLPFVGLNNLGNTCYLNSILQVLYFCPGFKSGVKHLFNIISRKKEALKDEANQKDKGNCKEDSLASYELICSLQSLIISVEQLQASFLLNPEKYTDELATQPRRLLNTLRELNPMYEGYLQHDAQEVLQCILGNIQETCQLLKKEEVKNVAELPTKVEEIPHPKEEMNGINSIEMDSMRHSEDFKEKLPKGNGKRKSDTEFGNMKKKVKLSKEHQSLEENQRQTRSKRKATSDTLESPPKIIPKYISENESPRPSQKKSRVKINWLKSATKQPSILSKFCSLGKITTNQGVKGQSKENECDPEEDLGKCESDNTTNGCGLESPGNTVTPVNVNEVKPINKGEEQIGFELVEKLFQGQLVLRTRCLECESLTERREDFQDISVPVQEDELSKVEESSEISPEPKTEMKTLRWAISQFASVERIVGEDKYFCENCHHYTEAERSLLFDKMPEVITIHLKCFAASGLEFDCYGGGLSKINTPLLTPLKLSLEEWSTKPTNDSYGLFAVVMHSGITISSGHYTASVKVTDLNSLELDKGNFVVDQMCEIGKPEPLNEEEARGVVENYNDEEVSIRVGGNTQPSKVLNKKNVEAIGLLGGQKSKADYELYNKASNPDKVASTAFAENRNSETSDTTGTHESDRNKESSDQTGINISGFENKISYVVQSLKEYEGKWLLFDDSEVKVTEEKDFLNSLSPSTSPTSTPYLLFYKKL
In short: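 1nM USP1/UAF1 + cpd, 15 min RT; start w/ Ub-Rho 150nM final; kinetic FL 480/540 nm, 6 reads q60 s. Buffer 50mM HEPES pH 7.8, 0.5mM EDTA, 1mM TCEP, 0.01% Tween-20, 0.1 mg/ml BSA.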

[8] = S16 Schwann cell viability assay (CellTiter-Glo assay) (AID 624031);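 further: native untransfected S16 rat Schwann cells; cellular ATP luminescence as a viability measure; plate controls were DMSO-treated cells for no effect and cell-free wells for full effect; nearly all actives have a fitted effect of over 70% in size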
In short: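 Concentration-effect curves come from CellTiter-Glo luminescence of S16 rat Schwann cells after 24 h compound exposure. Each reading was normalized to DMSO wells (0%) and wells without cells, and curves were ranked by r2 and response magnitude.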

[9] = qHTS profiling for inhibitors of Plasmodium falciparum proliferation (AID 504749); further: potency means the concentration at half of the fitted maximal effect;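 on activity, negative = inhibition: 0% = DMSO vehicle and full inhibition = artemisinin control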; on all read-outs here: nearly all actives have a fitted effect of over 60% in size; conditions: P. falciparum in erythrocytes, SYBR Green DNA, 72 h; for activity, negative = inhibition: at 12.8 µM (top of the series)
In short: (§1)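 P. falciparum-infected erythrocytes (0.3% parasitemia, 2.5% hematocrit final) were exposed to compounds for 72 h at 37 C in 5% CO2, then lysed with SYBR Green buffer overnight at room temperature; parasite DNA fluorescence was normalized to artemisinin and DMSO controls.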

CP192 = assay: as above; conditions: P. falciparum in erythrocytes, SYBR Green DNA, 72 h; series mostly up to 12.8 µM
In short: as §1

CP201 = assay: as above; conditions: P. falciparum in erythrocytes, SYBR Green DNA, 72 h; series mostly up to 12.8 µM
In short: as §1

CP262 = assay: as above; conditions: P. falciparum in erythrocytes, SYBR Green DNA, 72 h; series mostly up to 12.8 µM
In short: as §1

CP269 = assay: as above; conditions: P. falciparum in erythrocytes, SYBR Green DNA, 72 h; series mostly up to 12.8 µM
In short: as §1

CP305 = assay: as above; conditions: P. falciparum in erythrocytes, SYBR Green DNA, 72 h; series mostly up to 12.8 µM
In short: as §1

CP315 = assay: as above; conditions: P. falciparum in erythrocytes, SYBR Green DNA, 72 h; series mostly up to 12.8 µM
In short: as §1

CP325 = assay: as above; conditions: P. falciparum in erythrocytes, SYBR Green DNA, 72 h; series mostly up to 12.8 µM
In short: as §1

CP329 = assay: as above; conditions: P. falciparum in erythrocytes, SYBR Green DNA, 72 h; series mostly up to 12.8 µM
In short: as §1

FAB9 = assay: as above; conditions: P. falciparum in erythrocytes, SYBR Green DNA, 72 h; series mostly up to 12.8 µM
In short: as §1

JCK = assay: as above; conditions: P. falciparum in erythrocytes, SYBR Green DNA, 72 h; series mostly up to 12.8 µM
In short: as §1

PC49 = assay: as above; conditions: P. falciparum in erythrocytes, SYBR Green DNA, 72 h; series mostly up to 12.8 µM
In short: as §1

[10] = measured here: cell count channel max response
[11] = measured here: lipid channel max response

CC(=O)N[C@H](CS)C(=O)O
inactive: outcome [1] | Potency [2] > 46 µM | Potency [3] > 46 µM | Potency [4] | outcome [5] | activity change, negative = inhibition ([6]; at 57.5 µM (top of the series)) 4.08% | Potency [7]
2.82%: max response [6, 10]
18.6%: max response [6, 11]

C[C@@]12CCC(=O)C[C@@H]1CC(=O)[C@H]1[C@H]3CCC[C@]3(C)C(=O)C[C@@H]12 (tested in a mixture with another compound)
4.64%: max response [6, 11]
inactive: outcome [1] | Potency [2] > 20.6 µM | Potency [3] > 20.6 µM | Potency [4] | outcome [5] | activity change, negative = inhibition ([6]; at 25.7 µM (top of the series)) 0.558% | Potency [7]
2.78%: max response [6, 10]

CN[C@H]1[C@@H](O)[C@@H](NC)[C@@H]2O[C@@]3(O)C(=O)C[C@@H](C)O[C@H]3O[C@H]2[C@H]1O
inactive: outcome [1] | Potency [2] > 20.6 µM | Potency [3] > 20.6 µM | Potency [4] | outcome [5] | activity change, negative = inhibition ([6]; at 25.7 µM (top of the series)) 0.684% | Potency [7] | outcome [8] | activity, negative = inhibition ([9]; parasite line A) -10.3% | activity, negative = inhibition ([9]; parasite line B) -0.369% | Potency (CP192) | Potency (CP201) | Potency (CP262) | Potency (CP269) | Potency (CP305) | Potency (CP315) | Potency (CP325) | Potency (CP329) | Potency (FAB9) | Potency (JCK) | Potency (PC49)
2.93%: max response [6, 11]
1.41%: max response [6, 10]

CCc1c(C)[nH]c2c1C(=O)[C@H](CN1CCOCC1)CC2
-8.85%: max response [6, 10]
-8.65%: max response [6, 11]
inactive: outcome [1] | Potency [4] | outcome [5] | activity change, negative = inhibition ([6]; at 25.7 µM (top of the series)) 0.521% | outcome [8] | activity, negative = inhibition ([9]; parasite line A) 13% | activity, negative = inhibition ([9]; parasite line B) 6.66% | Potency (CP192) | Potency (CP201) | Potency (CP262) | Potency (CP269) | Potency (CP305) | Potency (CP315) | Potency (CP325) | Potency (CP329) | Potency (FAB9) | Potency (JCK) | Potency (PC49)

C[C@@]1(O)CCOC(=O)C1
inactive: outcome [1] | Potency [2] > 20.6 µM | Potency [3] > 20.6 µM | outcome [5] | activity change, negative = inhibition ([6]; at 25.7 µM (top of the series)) -1.74% | Potency [7]
-3.45%: max response [6, 10]
-5.01%: max response [6, 11]

CCO[C@H]1O[C@@H]([C@H](COCc2ccccc2)OCc2ccccc2)[C@@H](OCc2ccccc2)[C@H]1O
-12.6%: max response [6, 11]
inactive: outcome [1] | Potency [2] > 20.6 µM | Potency [3] > 20.6 µM | Potency [4] | outcome [5] | activity change, negative = inhibition ([6]; at 25.7 µM (top of the series)) -6.14% | outcome [8] | activity, negative = inhibition ([9]; parasite line B) -27.6% | Potency (CP192) | Potency (CP201) | Potency (CP262) | Potency (CP269) | Potency (CP305) | Potency (CP315) | Potency (CP325) | Potency (CP329) | Potency (FAB9) | Potency (JCK) | Potency (PC49)
-8.63%: max response [6, 10]

CC(=O)S[C@H]1CC2=CC(=O)CC[C@@]2(C)[C@H]2CC[C@@]3(C)[C@H](CC[C@]34CCC(=O)O4)[C@@H]12
inactive: outcome [1] | Potency [3] > 20.6 µM | Potency [4] | outcome [5] | activity change, negative = inhibition ([6]; at 25.7 µM (top of the series)) -7.24% | Potency [7]
active: Potency [2] 2.45 µM
-20.4%: max response [6, 10] | max response [6, 11]

Clc1ccc([C@H](Cn2ccnc2)OCc2c(Cl)cccc2Cl)c(Cl)c1
-18.9%: max response [6, 10]
-21.7%: max response [6, 11]
inactive: outcome [1] | Potency [2] > 20.6 µM | Potency [3] > 20.6 µM | activity change, negative = inhibition ([6]; at 25.7 µM (top of the series)) -0.836% | outcome [8]
active: Potency ([9]; parasite line B) 3.16 µM

COc1cc(N[C@@H](C)CCCN)c2ncccc2c1
-0.938%: max response [6, 10]
-2.77%: max response [6, 11]
inactive: outcome [1] | Potency [4] | outcome [5] | activity change, negative = inhibition ([6]; at 25.7 µM (top of the series)) -1.31%
active: Potency [7] 3.98 µM | Potency ([9]; parasite line A) 1.58 µM | Potency ([9]; parasite line B) 2.82 µM | Potency (CP192) 2.56 µM | Potency (CP201) 4.55 µM | Potency (CP262) 1.28 µM | Potency (CP269) 1.81 µM | Potency (CP305) 1.81 µM | Potency (CP315) 5.73 µM | Potency (CP325) 2.03 µM | Potency (CP329) 3.61 µM | Potency (FAB9) 0.891 µM | Potency (JCK) 3.98 µM | Potency (PC49) 2.24 µM

C=C(C)[C@H]1CC[C@]2(CO)CC[C@]3(C)[C@@H](CC[C@H]4[C@@]5(C)CC[C@@H](O)C(C)(C)[C@@H]5CC[C@@]43C)[C@H]12
-12.9%: max response [6, 10]
-22.1%: max response [6, 11]
inactive: outcome [1] | Potency [2] > 20.6 µM | Potency [3] > 20.6 µM | Potency [4] | outcome [5] | activity change, negative = inhibition ([6]; at 25.7 µM (top of the series)) -10.7% | Potency [7]

COc1ccc(-c2cc(=O)c3c(O)cc(O)cc3o2)cc1
4.93%: max response [6, 10]
23.2%: max response [6, 11]
inactive: Potency [2] > 20.6 µM | Potency [3] > 20.6 µM | outcome [5] | activity change, negative = inhibition ([6]; at 57.5 µM (top of the series)) 14.6% | Potency [7]
